Measured values reported in PubChem BioAssay (NCATS).
Values joined by “and” are separate entries in the source; they are usually repeats but may differ in a detail not shown here. Equal entries are not always repeated. Results filed as inconclusive are left out. A call without a number means that no potency is given here. Active and inactive are the calls of the source. Unless noted, calls come from the whole dose curve; as a rule, active = well fitted curve in the direction sought with a large enough effect; inconclusive = small, poorly fitted or top-dose-only effect, or another doubt; inactive = no such curve, though single readings can be large; an effect the other way counts as inactive or inconclusive.

Tests used:
[1] = biological target: alpha-glucosidase (Oryza sativa, rice) (UniProt Q653V4); test: Counterscreen for Glucocerebrosidase Inhibitors: qHTS Assay for Rice alpha-Glucosidase at pH 5.0 (AID 997)
Outline: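 Endpoint fluorogenic assay at pH 5.0: compounds (0.7 nM to 77 uM) titrated against 4 nM rice enzyme and 400 uM 4-MU-alpha-glucoside for 20 min at room temperature; NaOH/glycine stop, read ex 365/em 440 nm, Hill-fitted AC50.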

[2] = qHTS Assay for Lipid Storage Modulators (AID 1519; calls by dose curve); conditions: Drosophila S3 cells, BODIPY lipid droplet/cell ratio, laser cytometry, cells loaded with oleic acid; for activity change, negative = inhibition: at 57.5 µM (top of the series)
Outline: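 Cells seeded at 5,000 per well were treated with compounds over a concentration series and loaded with oleic acid (400 uM, as added). Lipid droplet fluorescence (488 nm excitation, 500-530 nm channel) was read by laser-scanning cytometry and normalized to 20 uM Triacsin C.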

[3] = Counterscreen for APE1 Inhibitors: Fluorescent Dye Displacement Validation Assay (AID 1707)
Outline: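 Endpoint fluorescence read at 480 nm excitation / 540 nm emission; DNA-binding compounds lower signal by displacing 250 nM Thiazole Orange from 50 nM dsDNA containing a tetrahydrofuran abasic site, Tris-HCl pH7.5 buffer with NaCl and MgCl2.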

[4] = biological target: Endonuclease 4 (Escherichia coli (strain K12)) (UniProt P0A6C1); test: Counterscreen for APE1 Inhibitors: qHTS Validation Assay for Inhibitors of Endonuclease IV (AID 1708)
Outline: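 Incision of a double-stranded 50 nM TAMRA/BHQ-2 abasic substrate was followed kinetically (525/598 nm, reads every 60 s) after 15 min enzyme–compound preincubation with 2 nM EndoIV in pH 7.5 Tris buffer with MgCl2, DTT and Tween-20; concentration-response format.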

[5] = qHTS for differential inhibitors of proliferation of Plasmodium falciparum line 7G8 (AID 1815);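 note: parasite growth measured after three days of incubation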; note: potency is the fitted concentration of half-maximal effect
[6] = qHTS for differential inhibitors of proliferation of Plasmodium falciparum line GB4 (AID 1816); conditions: Potency: Plasmodium falciparum GB4 proliferation inhibition;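 note: parasite growth measured after 72 h incubation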; note: potency is the fitted concentration of half-maximal effect
[7] = qHTS for differential inhibitors of proliferation of Plasmodium falciparum line 3D7 (AID 1876); note: potency is the fitted concentration of half-maximal effect
[8] = qHTS for differential inhibitors of proliferation of Plasmodium falciparum line D10 (AID 1877);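 note: parasites grown with compound for 72 h before DNA staining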; note: potency is the fitted concentration of half-maximal effect
[9] = qHTS for differential inhibitors of proliferation of Plasmodium falciparum line Dd2 (AID 1882); conditions: Potency: Plasmodium falciparum Dd2 proliferation inhibition; note: nearly all actives have a fitted effect of over 65% in size; note: potency is the fitted concentration of half-maximal effect
Outline: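 SYBR Green DNA fluorescence (ex 485, em 535 nm) after overnight lysis quantifies parasite growth; compound exposure lasted 72 h at 37 C on infected red cells at 2.5% hematocrit, 0.3% parasitemia (final). Artemisinin 0.29 uM and vehicle wells define normalization.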

[10] = qHTS for differential inhibitors of proliferation of Plasmodium falciparum line W2 (AID 1883); conditions: Potency: Plasmodium falciparum W2 proliferation inhibition;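 note: parasites grown with compound for 72 h before lysis and staining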; note: potency is the fitted concentration of half-maximal effect
[11] = qHTS for differential inhibitors of proliferation of Plasmodium falciparum line HB3 (AID 1886); conditions: Potency: Plasmodium falciparum HB3 proliferation inhibition;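 note: parasites grown with compound for 72 h before SYBR Green readout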; note: potency is the fitted concentration of half-maximal effect
[12] = qHTS Assay for Modulators of Human Peripheral Myelin Protein 22 (PMP22) Expression/Activity (AID 1967; active = well fitted curve in the direction sought with a large enough effect in the signal ratio; the % refers to the signal ratio)
Outline: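 Luminescence ratio of Pmp22 promoter-driven green luciferase to EF-alpha-driven red luciferase, in engineered mouse MSC80 Schwann cells, served as read-out. Compounds were incubated 24h; untreated cells defined 0% Activity; curves were classified by r2, magnitude and activity.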

[13] = biological target: ATP-dependent DNA helicase Q1 (Homo sapiens) (UniProt P46063); test: qHTS Validation Assay for Inhibitors of RecQ-Like Dna Helicase 1 (RECQ1) (AID 2353)
Outline: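 RECQ1T1 50 nM; forked duplex (20 bp + 30-nt ss tails) 200 nM, ATP 2 mM final; pH 8.0, 2 mM MgCl2, 2.5 ug/ml poly(dI-dC); 15 min compound preincubation; discontinuous kinetic read over 2 h at RT.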

[14] = biological target: DNA repair nuclease/redox regulator APEX1 (Homo sapiens) (UniProt P27695); test: qHTS Validation Assay for Inhibitors of the Human Apurinic/apyrimidinic Endonuclease 1 (APE1) (AID 1705;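 note: TAMRA fluorescence gain over two minutes as APE1 cuts a quenched THF abasic duplex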)
Outline: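 qHTS, 1536-well. APE1 + cpd 15 min RT → 50 nM TAMRA/BHQ-2 THF-abasic dsDNA substrate → kinetic fluorescence, 3 reads/60 s; delta(read3−read1) = reaction progress. No-enzyme buffer = negative control.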

[15] = biological target: RecQ-like DNA helicase BLM (Homo sapiens) (UniProt P54132); test: qHTS Validation Assay for Inhibitors of Bloom's syndrome helicase (BLM) (AID 2364); note: potency is the fitted concentration of half-maximal effect
Outline: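 Forked 20-bp duplex substrate (200 nM, TAMRA/BHQ-2) plus 2 mM ATP added after 15 min compound preincubation with 50 nM enzyme, pH 8.0, poly(dI-dC) 2.5 ug/ml. Strand separation followed by fluorescence (525/598 nm) over 2 h, normalized to enzyme-free and DMSO controls.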

[16] = biological target: Ferritin light chain (Equus caballus) (UniProt P02791); test: qHTS Validation Assay for Identification of Novel General Anesthetics (AID 2323)
Outline: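 Fluorescence at 535 nm (excitation 380 nm) reported loss of 1-AMA binding to horse-spleen apoferritin (10 uM) in PBS with 50% saturated 1-aminoanthracene, after 10 min room-temperature incubation with compound; values from Hill fits of normalized response.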

[17] = measured here: cell count channel max response
[18] = measured here: lipid channel max response

Sequence of DNA repair nuclease/redox regulator APEX1 (Homo sapiens) (P27695 whole entry, looked up): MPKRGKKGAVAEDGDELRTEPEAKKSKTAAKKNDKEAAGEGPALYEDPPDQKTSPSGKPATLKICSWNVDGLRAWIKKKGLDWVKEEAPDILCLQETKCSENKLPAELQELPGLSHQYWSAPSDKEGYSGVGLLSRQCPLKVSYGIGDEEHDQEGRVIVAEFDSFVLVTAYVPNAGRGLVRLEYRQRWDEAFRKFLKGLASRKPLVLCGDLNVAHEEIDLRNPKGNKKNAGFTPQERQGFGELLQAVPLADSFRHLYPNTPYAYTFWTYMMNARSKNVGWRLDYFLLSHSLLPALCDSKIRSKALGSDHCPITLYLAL
Sequence of Ferritin light chain (Equus caballus) (P02791 2-175 limits assumed): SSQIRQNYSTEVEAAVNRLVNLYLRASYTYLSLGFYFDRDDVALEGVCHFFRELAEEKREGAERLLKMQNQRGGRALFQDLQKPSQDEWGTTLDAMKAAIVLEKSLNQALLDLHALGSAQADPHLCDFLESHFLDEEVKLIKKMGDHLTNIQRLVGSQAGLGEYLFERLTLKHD
Sequence of RecQ-like DNA helicase BLM (Homo sapiens) (P54132 whole entry, looked up): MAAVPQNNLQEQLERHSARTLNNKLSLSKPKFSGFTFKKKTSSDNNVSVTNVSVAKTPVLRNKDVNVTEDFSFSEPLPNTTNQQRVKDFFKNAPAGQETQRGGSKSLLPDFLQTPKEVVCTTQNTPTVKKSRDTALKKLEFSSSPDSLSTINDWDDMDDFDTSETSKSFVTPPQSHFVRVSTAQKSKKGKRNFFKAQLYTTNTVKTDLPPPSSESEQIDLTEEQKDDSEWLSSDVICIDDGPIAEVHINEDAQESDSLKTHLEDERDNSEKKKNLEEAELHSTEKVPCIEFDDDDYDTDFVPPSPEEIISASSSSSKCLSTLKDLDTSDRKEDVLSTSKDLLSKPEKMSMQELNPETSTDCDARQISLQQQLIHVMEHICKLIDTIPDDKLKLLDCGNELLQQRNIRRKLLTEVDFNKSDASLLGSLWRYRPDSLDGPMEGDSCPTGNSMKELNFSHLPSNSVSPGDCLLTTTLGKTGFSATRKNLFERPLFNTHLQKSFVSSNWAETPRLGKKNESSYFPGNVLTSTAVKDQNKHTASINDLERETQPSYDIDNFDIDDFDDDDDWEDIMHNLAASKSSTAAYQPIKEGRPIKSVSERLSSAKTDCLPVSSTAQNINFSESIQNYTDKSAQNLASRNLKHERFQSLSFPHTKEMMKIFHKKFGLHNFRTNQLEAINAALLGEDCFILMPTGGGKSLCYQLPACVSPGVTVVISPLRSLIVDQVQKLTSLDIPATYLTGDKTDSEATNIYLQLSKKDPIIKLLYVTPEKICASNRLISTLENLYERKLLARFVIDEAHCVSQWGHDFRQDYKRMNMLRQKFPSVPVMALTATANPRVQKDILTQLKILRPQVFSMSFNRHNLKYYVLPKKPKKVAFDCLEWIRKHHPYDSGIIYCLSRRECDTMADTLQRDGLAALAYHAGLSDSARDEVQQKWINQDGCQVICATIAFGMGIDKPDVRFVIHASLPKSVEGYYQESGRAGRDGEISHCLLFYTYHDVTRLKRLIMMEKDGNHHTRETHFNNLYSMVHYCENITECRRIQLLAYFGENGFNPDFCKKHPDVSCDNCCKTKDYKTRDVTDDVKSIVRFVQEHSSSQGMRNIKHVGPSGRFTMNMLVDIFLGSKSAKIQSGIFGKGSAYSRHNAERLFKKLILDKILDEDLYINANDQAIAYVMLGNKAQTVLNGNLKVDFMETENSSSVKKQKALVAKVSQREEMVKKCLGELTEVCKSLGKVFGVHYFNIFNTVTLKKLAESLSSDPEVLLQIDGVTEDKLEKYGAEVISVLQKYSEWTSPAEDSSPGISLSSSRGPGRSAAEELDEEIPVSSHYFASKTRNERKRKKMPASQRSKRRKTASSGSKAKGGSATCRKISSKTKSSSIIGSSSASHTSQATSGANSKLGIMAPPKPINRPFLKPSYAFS
Sequence of ATP-dependent DNA helicase Q1 (Homo sapiens) (P46063 whole entry, looked up): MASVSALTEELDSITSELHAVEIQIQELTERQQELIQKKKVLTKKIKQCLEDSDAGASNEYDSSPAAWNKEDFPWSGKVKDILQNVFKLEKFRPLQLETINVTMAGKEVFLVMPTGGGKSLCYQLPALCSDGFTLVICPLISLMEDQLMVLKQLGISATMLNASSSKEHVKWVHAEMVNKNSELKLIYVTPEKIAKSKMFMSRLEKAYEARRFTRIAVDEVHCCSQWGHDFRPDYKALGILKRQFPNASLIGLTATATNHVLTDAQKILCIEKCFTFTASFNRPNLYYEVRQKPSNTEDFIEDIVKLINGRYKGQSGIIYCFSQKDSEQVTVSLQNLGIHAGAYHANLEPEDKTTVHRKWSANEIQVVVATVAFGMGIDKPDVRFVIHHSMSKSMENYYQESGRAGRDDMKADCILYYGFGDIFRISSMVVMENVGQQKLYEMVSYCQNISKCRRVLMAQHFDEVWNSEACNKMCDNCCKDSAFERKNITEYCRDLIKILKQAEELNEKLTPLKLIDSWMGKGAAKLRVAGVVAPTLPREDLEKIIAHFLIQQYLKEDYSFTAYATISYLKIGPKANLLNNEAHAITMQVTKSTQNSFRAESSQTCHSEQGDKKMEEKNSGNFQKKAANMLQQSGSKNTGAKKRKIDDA

| Structure (SMILES) | outcome [1] | activity change, negative = inhibition [2] | max response [2, 17] | max response [2, 18] | Potency [3] | Potency [4] | Potency [5] | Potency [6] | Potency [7] | Potency [8] | Potency [9] | Potency [10] | Potency [11] | outcome [12] | Potency [13] | Potency [14] | Potency [15] | Potency [16] |
| --- | --- | --- | --- | --- | --- | --- | --- | --- | --- | --- | --- | --- | --- | --- | --- | --- | --- | --- |
| C#CCn1c(=O)c2c(ncn2C)n(C)c1=O | inactive | 2.4% (inactive) | -11.8% | -10.7% | inactive | inactive | inactive | inactive | inactive | inactive | inactive | inactive | inactive | inactive | inactive |  |  |  |
| COc1ccc(NC(=O)c2ccc(-c3ccc(-c4noc(C)n4)cc3C)cc2)cc1N1CCN(C)CC1 | inactive |  |  |  | inactive | inactive | 4.47 µM (active) | 3.98 µM (active) | 2.82 µM (active) | 2.51 µM (active) | 5.62 µM (active) | 3.98 µM (active) | 2.82 µM (active) |  | inactive | inactive | inactive |  |
| O=c1ccn([C@@H]2O[C@H](COP(=O)(O)OP(=O)(O)O)[C@@H](O)[C@H]2O)c(=O)[nH]1 |  | 1.87% (inactive) | -6.87% | -4.31% | inactive | inactive | inactive | inactive |  | inactive | inactive | inactive | inactive |  | inactive |  |  |  |
| C[C@@]1(C2CCCC2)Cc2cc(OCC(=O)O)c(Cl)c(Cl)c2C1=O |  |  |  |  | inactive | inactive | inactive | inactive | inactive | inactive | inactive | inactive | inactive | inactive |  | inactive |  | inactive |
| NC(N)=N[C@@H](CCC(=O)O)C(=O)O |  |  |  |  | inactive | inactive | inactive | inactive | inactive | inactive | inactive | inactive | inactive |  | inactive | inactive |  | inactive |
| Fc1ccc(CN(C2=NCCN2)c2c(Cl)cccc2Cl)cc1 | inactive |  |  |  | inactive | inactive | 6.31 µM (active) | 5.62 µM (active) | 11.2 µM (active) |  | 7.94 µM (active) | 3.55 µM (active) |  |  |  | inactive | inactive | inactive |
| O=C(O)c1cc2cc(F)ccc2[nH]1 | inactive | 8.59% (inactive) and -0.743% (inactive) | 14.4% and 31% | 24.2% and 29.2% |  | inactive |  |  | inactive | inactive | inactive |  |  | inactive | inactive | inactive | inactive | inactive |
| CCCCOC(=O)NS(=O)(=O)c1sc(CC(C)C)cc1-c1ccc(Cn2c(CC)nc3c(C)cc(C)nc32)cc1 | inactive | -0.147% (inactive) | 28.5% | 27.6% | inactive |  | 7.08 µM (active) | 8.91 µM (active) | 11.2 µM (active) | 11.2 µM (active) |  | 7.94 µM (active) | 12.6 µM (active) |  | inactive |  |  | inactive |
| N#CC(=C(\N)Sc1ccccc1N)/C(C#N)=C(/N)Sc1ccccc1N |  |  |  |  | inactive | inactive | 2.51 µM (active) | 4.47 µM (active) | 3.98 µM (active) | 2 µM (active) | 7.08 µM (active) | 2.82 µM (active) | 4.47 µM (active) | inactive | inactive | inactive |  |  |
| CCCCCCCCCCCCCCSCC(=O)O | inactive |  |  |  | inactive | inactive | inactive | inactive | inactive | inactive | inactive | inactive | inactive | inactive | inactive | inactive |  |  |
| O=c1cc(-c2ccccc2)[nH]c2nc(Cl)ccc12 | inactive | 0.241% (inactive) | 61.8% | 65% | inactive | inactive | 10 µM (active) | 14.1 µM (active) |  |  | inactive | 10 µM (active) |  |  | inactive |  |  | inactive |
| CCCc1c(-c2ccc(O)cc2)nn(-c2ccc(O)cc2)c1-c1ccc(O)cc1 | inactive |  |  |  | inactive |  |  | inactive | inactive | inactive |  |  | inactive |  | inactive | inactive |  |  |
| O=C(c1ccc2c(c1)OCCO2)N1CCCCC1 |  |  |  |  |  |  |  |  |  |  | inactive |  |  | inactive |  |  | inactive |  |
| N[C@@H](Cc1ccc(F)cc1)C(=O)O |  |  |  |  | inactive | inactive | 12.6 µM (active) | 14.1 µM (active) | 11.2 µM (active) | 17.8 µM (active) | inactive | 11.2 µM (active) | 12.6 µM (active) |  | inactive |  | inactive | inactive |
| C=CC1(C)CC(=O)C2(O)C(C)(O1)C(OC(C)=O)C(O)C1C(C)(C)CCC(O)C12C (configuration not stated) |  |  |  |  | inactive | inactive |  | inactive | inactive | inactive | inactive |  |  |  | inactive | inactive |  | inactive |
| O=C(O)c1ccccc1Nc1cccc(OCc2ccc3ccccc3n2)c1 | inactive |  |  |  | inactive | inactive |  |  | inactive | inactive | inactive |  | inactive |  | inactive | inactive |  | inactive |
| CC1CNCCN1S(=O)(=O)c1cccc2cnccc12 (configuration not stated) |  |  |  |  | inactive | inactive |  | 12.6 µM (active) | inactive | inactive |  | 7.08 µM (active) | inactive |  | inactive |  | inactive | inactive |
| [N-]=[N+]=Nc1ccc(C(=O)CSC[C@H](NC(=O)CC[C@H](N)C(=O)O)C(=O)NCC(=O)O)cc1 |  |  |  |  | inactive |  | inactive |  | inactive | inactive | inactive |  | inactive |  |  |  | 28.2 µM (active) |  |
| CC(C)(CO)Cc1cc(C(C)(C)C)c(O)c(C(C)(C)C)c1 | inactive |  |  |  | inactive |  |  |  | 3.98 µM (active) |  | inactive | 10 µM (active) |  |  | inactive | inactive |  |  |
| COc1cc([C@@H]2c3cc4c(cc3[C@H](O)C3COC(=O)[C@@H]32)OCO4)cc(OC)c1OC (some centres not stated) |  |  |  |  | inactive |  |  |  |  |  |  |  |  | inactive | inactive | inactive | inactive | inactive |
| CC(C)(C)c1cc(/C=C(\C#N)C(N)=S)cc(C(C)(C)C)c1O | inactive |  |  |  | inactive | inactive | 7.94 µM (active) | 7.94 µM (active) | 4.47 µM (active) | 8.91 µM (active) | 8.91 µM (active) | 2.82 µM (active) | 6.31 µM (active) |  | inactive |  |  |  |
| CC(/C=C/c1cccc(Oc2ccc(F)cc2)c1)N(O)C(N)=O (configuration not stated) |  |  |  |  | inactive | inactive |  |  |  |  |  | 10 µM (active) |  |  | inactive |  |  |  |
| O=c1ccc2c(OCCCCc3ccccc3)c3ccoc3cc2o1 | inactive |  |  |  | inactive |  |  | 11.2 µM (active) |  | 12.6 µM (active) |  | 10 µM (active) |  |  | inactive | inactive |  | inactive |
| Clc1nccc2c1ccc1ccccc12 | inactive |  |  |  | inactive |  | inactive | inactive | inactive | inactive | inactive |  | inactive |  | inactive |  | inactive | inactive |
| COc1ccccc1N1CCN(CCN(C(=O)c2ccc(F)cc2)c2ccccn2)CC1 | inactive |  |  |  | inactive | inactive |  |  |  |  |  | 8.91 µM (active) |  |  | inactive | inactive |  | inactive |
| CCCC(=O)NCCc1c2n(c3ccc(OC)cc13)CCCc1ccccc1-2 | inactive |  |  |  | inactive |  | 3.55 µM (active) | 11.2 µM (active) |  | 12.6 µM (active) |  | 7.94 µM (active) | 11.2 µM (active) |  | inactive | inactive |  |  |
| C=C1C(=O)O[C@@H]2[C@H]3O[C@]3(C)CCC=C(C)CC[C@@H]12 |  |  |  |  | inactive |  | 11.2 µM (active) |  |  |  |  | 10 µM (active) | 11.2 µM (active) |  | inactive | inactive | inactive |  |
